# Laboratory results taken from the supplement of paper PMC11417369.
# ± gives the standard deviation of the averaged measurements. The full ranking holds about 25,000 sequences; the median of “ln(normalized median fluorescence intensity)” is about 8.6, and the highest 2% start at about 10. The full list was thinned out, with the highest values kept by preference.
# Tested on: PfAP2-EXP AP2 domain (GST-tagged)
# Assay: gcPBM binding intensity (ln(normalized median fluorescence intensity)); higher = stronger DNA binding
# Summary of the method: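 Plasmodium falciparum DNA-binding domains carrying a GST tag were expressed in E. coli and applied for 1 h, at about 25 μg on average, to an Agilent 4 × 180k array. The array held primer-extended double-stranded 36-bp intergenic genomic probes together with negative controls, and binding took place in 1× PBS with 1% milk, 0.2 mg/ml BSA, 0.5% salmon testes DNA and 0.03% Triton X-100. An Alexa488 anti-GST antibody detected bound protein, and the array was scanned at 488 nm. Binding intensity is taken as the highest Masliner-normalised natural-log median intensity across replicate spots of either probe orientation.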
row,Sequence,gcPBM binding intensity (ln)
1,CAAGAAACAGTGATACGTACACATATATATATATAT [XGTACX_site3229],10.2 ± 0.32
2,TGAATATTTCTATATACACACATATAAATATAAATA [CACACA_site7593],8.26 ± 0.36
3,TATATATAAAACATATGTACATATATATATATATAT [XGTACX_site419],10.2 ± 0.24
4,ATTATATATAATATAGTGCATGTAAAAAATAAAACA,9.23 ± 0.33
5,TCTTGTCTACCTTGTATTTAATATTTACATATATAA [TGCATGCA_negctrl_site320],8.95 ± 0.4
6,TAAATAAATATATATACACACATATATATATATATA [CACACA_site598],10.1 ± 0.36
7,GGTTGTATAAGTTTTTGTACATATATATATATATAT [XGTACX_site7487],10.2 ± 0.49
8,ATATATATATATATAAAGTGAAGTATGAGGGAAATA [XGTACX_negctrl_site497],10.1 ± 0.3
9,ATAATGTTTTATAATACACACATTATGTATATAAAT [CACACA_site4077],8.36 ± 0.38
10,TCAAAAATGAGTTACACACACACATATATATATATA [CACACA_site2229],10.2 ± 0.47
11,TGGATTTTGTATTAATGTACATATATATATATATAT [XGTACX_site4442],10.2 ± 0.51
12,CCTTAATATTTTTGAAGTACATATTTATTTTACAAG [XGTACX_site3049],8.31 ± 0.33
13,ATATATATATATATTGTACACACATTTATGCATATA [CACACA_site9055],10 ± 0.2
14,TGTTTTTAAATTTAAATCAAAAAATAAAATAAAATA [GTGCAC_negctrl_site355],8.34 ± 0.48
15,ATATATATATATATAGTGCACATTTATATAATTATT,10.3 ± 0.17
16,AGTATACACAGACACACACACACATATATATATATA [CACACA_site8510],10.2 ± 0.23
17,AAAAAATACATCAAAAGAAACATATATATATATATA [GTGCAC_negctrl_site719],10.2 ± 0.67
18,ATATATATATAATGTAGTACTATTTAATAATAAGCC [XGTACX_site1263],9.775 ± 0.078
19,ATAGCATATATTTTTTGTACATATGTTATATATATA [XGTACX_site2184],8.96 ± 0.071
20,CATTTATATATATACACACACACAAAAAAAAAAAAA [CACACA_site2645],8.44 ± 0.49
21,AGATATATTTTTTAAATTTAAAAATTATAAAATTTA [CACACA_negctrl_site533],8.07 ± 0.42
22,GTTTTTATCATATCATGTACGTATTTTATTTTTTTT [XGTACX_site8643],9.03 ± 0.32
23,CCAACTAAAAAGGAATGTACATAGTTATGGTTGGAA [XGTACX_site8762],9.04 ± 0.47

row,Sequence,gcPBM binding intensity (ln)
1,CCTTACTTCTTATAAAGTACCCAATGATATACATTA [XGTACX_site1554],8.41 ± 0.31
2,ATATAAATATAGTGTGCACACACATAATATATATAT [CACACA_site8713],9.38 ± 0.057
3,TATATATATATGTATACACACATATGTATGTTATGT [CACACA_site4053],9.65 ± 0.28
4,TTTTTAATTTTTTTTAAACACACACCGTACATTCAA [CACACA_site7925],8.54 ± 0.38
5,TGCATACTTTTGTAAGTGCATAAAATCGTACCATGC,8.71 ± 0.11
6,TAAATATGTATAAATTGTACAAAATATATGAATAGT [XGTACX_site5659],8.94 ± 0.29
7,TATATAGAGAGATATGCACACTGTATGAATGCCCCC [CACACA_site5476],10.3 ± 0.38
8,TAAAGGAGCCTATGAACACACACATGTACTTATATT [CACACA_site9351],8.56 ± 0.4
9,AGGCACTTATAATAATGTACATAAATAAAAAGAAAA [XGTACX_site6037],8.81 ± 0.35
10,TTAACAGTAAAACACAGTACATATATACTTAAAACA [XGTACX_site1930],8.59 ± 0.35
11,GTTATTAAATAATTCACACACATATATATATATATA [CACACA_site2260],10.3 ± 0.45
12,TATAAAAGTGGACACACACACATATATATATATATA [CACACA_site4673],10.2 ± 0.64
13,TAATCAATTCAATATTGTACGATATTTACCTTTAAA [XGTACX_site4678],8.89 ± 0.42
14,TTTTTATATTCCCCCAGTACATATATAATAGTAGTA [XGTACX_site7927],10 ± 0.3
15,AAAAAAAAGAAACACACACACATACACATAAATATA [CACACA_site3807],8.79 ± 0.47
16,GTTATATGTTATATATATATATATATATATATATAT [TGCATGCA_negctrl_site428],10.2 ± 0.65
17,ACCTAATTTTTATATTGTACATAATATAATATATAT [XGTACX_site1715],8.66 ± 0.3
18,TTTCTTATTTTGGATTGTACGTATATTTTTCATTTT [XGTACX_site224],8.93 ± 0.38
19,TCGGGAGGGGGGAAGCGTACATATATAAAATTATTA [XGTACX_site4683],10.4
20,ATAATAAAAAAAATTAGTACATATATAAATATAAAT [XGTACX_site1937],8.3 ± 0.33
21,AACTTCTTTTTTATAACACACAAAATATATATACAA [CACACA_site282],8.69 ± 0.42
22,AAATAAAGAAATATATGTACATATATATATATATAT [XGTACX_site5131],10.4 ± 0.28
23,TTTTGAAGCTTTAAAACATATATATATATATATATA [CACACA_negctrl_site184],10.3 ± 0.4

row,Sequence,gcPBM binding intensity (ln)
1,GGGGAAAAAAAAAAAGGAAAAAGAAAAAAAAAAAAA [GTGCAC_negctrl_site489],8.38 ± 0.39
2,TGAAATGATATATAAACACACATATATATATATATA [CACACA_site3511],10 ± 0.36
3,ATGTAGAATTGTAAATGTACATGAAACACATATTCA [XGTACX_site3436],8.79 ± 0.34
4,AAAAATATATAAAGAAAAAGAATATAATATAAAATA [GTGCAC_negctrl_site208],8.53 ± 0.38
5,GTGAAATGGAAAAAAAGTACAGATTACATAAGTATT [XGTACX_site6355],8.64 ± 0.42
6,TAAATATGAGGGAACACACACATGATATATAAATTC [CACACA_site2400],8.81 ± 0.43
7,ATATATATATATGTCTGTACATAAAAAATAATAAAT [XGTACX_site3122],10 ± 0.36
8,AAAAGCACAAAAAATACACACACAAAAAATAAAAAA [CACACA_site8545],8.5 ± 0.57
9,ATATATTATTATACATGTACATATATAGATATATAT [XGTACX_site4358],8.53 ± 0.35
10,TATGTATCAAATAAATGTACATATATATATATATAT [XGTACX_site2189],10.1 ± 0.49
11,TTTTTTTTTTTTTAAACATGCAAAATATATAATTTT [TGCATGCA_site633],8.46 ± 0.36
12,ATAAATAATATAAATACACACTAAAAAAAATATATA [CACACA_site4456],8.62 ± 0.54
13,ATTATTCGTTTTAAATGTACTCATATAAACGATAAA [XGTACX_site7866],8.52 ± 0.3
14,ATGGGACATATATATACACACATATATATATATATA [CACACA_site1202],10 ± 0.21
15,ATATATATATATATATGTACATATTGTATCTTATAC [XGTACX_site5466],10.2 ± 0.4
16,TTAACCACTAAAAGTACACACATATATACCTATATA [CACACA_site6026],8.45 ± 0.28
17,AAACAAAATATGGTTCATGAGCAAAAGTTTATTTTG [XGTACX_negctrl_site531],8.69 ± 0.47
18,AATATATAGAGAGATATGCACACTGTATGAATGCAC [CACACA_site2677],8.58 ± 0.014
19,AAAAAAAAAAAGAAGGGTACATATTATATATAATAT [XGTACX_site6204],8.59 ± 0.48
20,TACAGATAAAAGTACACACACACACCGATATATATA [CACACA_site4675],8.86 ± 0.38
21,CCATAAAAAGGATACACACACACACCCACATATATA [CACACA_site903],8.71 ± 0.45
22,ATACTTTTATTTTTGGTGCATATATCATGTAGACGT,9.025 ± 0.035
23,ATTATTTTAATAAAACGTACAAAATATAAATCAAAA [XGTACX_site3770],8.73 ± 0.45

row,Sequence,gcPBM binding intensity (ln)
1,AATATTTTCTGTAATACTTCTTTTCAATTTATTTCG [CACACA_negctrl_site1390],8.76 ± 0.45
2,TATATTATGACCACCACACACCTATACACATAACAT [CACACA_site7199],8.88 ± 0.43
3,AACTTATTTAAATTCACACATATATAAAATACTTAT [CACACA_site4394],8.38 ± 0.42
4,AATATTTTTTTTTAAACATGCATATTTGCATTACCC [TGCATGCA_site437],8.58 ± 0.41
5,GATATTCATTATATATGTACATATATGTAATATATA [XGTACX_site2210],8.55 ± 0.24
6,ATATAATAATTGTACACATGCACACACAAATATTAT [TGCATGCA_site204],8.9 ± 0.29
7,ATATAAAAATTAAAATGTACATATCTTATTATAATA [XGTACX_site983],8.32 ± 0.34
8,TATTAATTAAACCATACACACATAATTTTTTTATAA [CACACA_site843],8.21 ± 0.43
9,AGGATACACGGACACACACACATATAGATTTATATA [CACACA_site6552],8.59 ± 0.52
10,TATATATATATATAAGTGCATATAAAAATCGTTCGT,10.3 ± 0.18
11,AAAAAAAAAAAAAAAAGTACAAAAAGGAGAAAGATA [XGTACX_site7862],8.9 ± 0.47
12,ATATATGGGGCGCAGGAAAAGAGTTTTGGAAATAAA [CACACA_negctrl_site1265],9.08 ± 0.49
13,TTTTAAAACAATGAGATTCCTTTCTTTTTTTCTTTT [CACACA_negctrl_site1320],7.96 ± 0.59
14,TTATTCTAAAAATATACACACAACAACAAACAAACA [CACACA_site1543],9.04 ± 0.39
15,CCTATAATAAATAATACACACATATTGTAAATATAT [CACACA_site7496],8.46 ± 0.53
16,TATTGCCCTGGACACACACACATATATATATATATA [CACACA_site5389],10.2 ± 0.51
17,TTTTTTTTTTACTTCACACATATACATTTATATTTA [CACACA_site4385],8.7 ± 0.44
18,ATATTTTATACTTGCACACAAAATATATTAAAATGG [CACACA_site5139],8.47 ± 0.4
19,CAAGAATAAAAATACAAGCACACATGTATGAAATAT [CACACA_site3214],8.91 ± 0.42
20,ATATATTTCTGTCAAGCACACATAATATTAATATAT [CACACA_site7993],8.86 ± 0.45
21,ACAAAAAAAAAGGAAACACACAAAAAAAAAAAATAA [CACACA_site3523],8.44 ± 0.59
